Assay outcomes deposited in PubChem by National Center for Advancing Translational Sciences (NCATS).
TGFb inhibitor – blocks TGF-b signaling. HepG2 CAGA-GFP TGF-b/SMAD3 reporter, GFP fluorescence, 18 h; TGF-beta stimulated, 500 pg/mL final. Potency, µM (top dose mostly 46.1 µM), for the others: at the highest dose activity, negative = inhibition, actives largely listed as inhibitors. 410,000 tested, 1.2% active. AID 588855; further: potency means the concentration at half of the fitted maximal effect; on the % scale 0 is the no-effect control and ±100 the full control effect; nearly all actives have a fitted effect of over 65% in size
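First, reporter cells (HEPG2 CAGA-GFP) rested 2 h at 37 degrees C. Next, compounds were pinned in and TGF-beta added to 500 pg/mL final. After 18 h, GFP was imaged per cell and summed per well.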
ATXN viability – viability counter-screen for ATXN expression inhibitors; S2 cells (HEK-293 line with an ATXN2-luciferase reporter) viability, CellTiter-Fluor protease fluorescence, 24 h; Potency, µM (series often up to 56.7 µM), hits mostly cytotoxic; 400,000 tested, 0.49% active; further: potency means the concentration at half of the fitted maximal effect; nearly all actives have a fitted effect of over 40% in size
ATXN2 expr inh – inhibitors of ATXN2 expression; Potency, µM (doses to about 57 µM), for inactives: at the highest dose activity change, negative = inhibition, most hits filed as inhibitors; HEK-293 ATXN2-luciferase reporter, luminescence, 24 h; 360,000 tested, 0.72% active; further: potency means the concentration at half of the fitted maximal effect; on the % scale 0 is the no-effect control and ±100 the full control effect; nearly all actives have a fitted effect of over 55% in size
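ATXN2-luciferase reporter cells (luciferase flanked by upstream and downstream ATXN2 gene portions) were treated 24 h at 37 °C with compounds at up to 57 uM. SteadyGlo luminescence gave expression; GF-AFC fluorescence gave viability.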
CtBP-E1A blk – CtBP/E1A binding inhibition | AlphaScreen GST-E1A/His-CtBP binding, 1536-well; active compounds read low | activity change, % (concentration not given with the values) | 340,000 tested, 0.49% active | AID 651724; in the data active means activity change below about -65%; inconclusive means mostly about -30% to -63%; further: on the % scale 0 is the no-effect control and ±100 the full control effect
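Homogeneous bead-based format: GST-tagged E1A captured on glutathione donor beads, His-tagged CtBP on nickel acceptor beads; compounds precede bead addition by 2 h at 37 °C.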
HepG2 tox – counter-screen for TGF-b inhibitors: cytotoxicity in HepG2 cells; HepG2 CAGA-GFP viability, ATP luminescence, 18 h; Potency, µM (highest dose often 46.1 µM), for inactives: top-dose activity change, negative = cytotoxicity, hits mostly cytotoxic; 410,000 tested, 0.76% active; AID 588856; further: potency means the concentration at half of the fitted maximal effect
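CellTiter-Glo luminescence gave cytotoxicity after 18 hours at 37 degrees C. The cells were HepG2 CAGA-GFP in 1% FBS DMEM, stimulated with 500 pg/mL TGF-beta after compound addition. %Activity was normalised to no-cell wells (complete cell-killing) and DMSO (no toxicity), and curves were fitted and classified.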
Six1-Eya2 blk – inhibitors of human Six1/Eya2 interaction | AID 651725 | 360,000 tested, 0.56% active | Q15475+O00167 | activity change, % (test concentration not listed) | AlphaScreen GST-Six1/His-Eya2 binding, biochemical; active compounds read low; in the data active means activity change below about -65%; inconclusive means mostly about -30% to -63%; further: on the % scale 0 is the no-effect control and ±100 the full control effect
Target sequence (O00167 whole entry, looked up): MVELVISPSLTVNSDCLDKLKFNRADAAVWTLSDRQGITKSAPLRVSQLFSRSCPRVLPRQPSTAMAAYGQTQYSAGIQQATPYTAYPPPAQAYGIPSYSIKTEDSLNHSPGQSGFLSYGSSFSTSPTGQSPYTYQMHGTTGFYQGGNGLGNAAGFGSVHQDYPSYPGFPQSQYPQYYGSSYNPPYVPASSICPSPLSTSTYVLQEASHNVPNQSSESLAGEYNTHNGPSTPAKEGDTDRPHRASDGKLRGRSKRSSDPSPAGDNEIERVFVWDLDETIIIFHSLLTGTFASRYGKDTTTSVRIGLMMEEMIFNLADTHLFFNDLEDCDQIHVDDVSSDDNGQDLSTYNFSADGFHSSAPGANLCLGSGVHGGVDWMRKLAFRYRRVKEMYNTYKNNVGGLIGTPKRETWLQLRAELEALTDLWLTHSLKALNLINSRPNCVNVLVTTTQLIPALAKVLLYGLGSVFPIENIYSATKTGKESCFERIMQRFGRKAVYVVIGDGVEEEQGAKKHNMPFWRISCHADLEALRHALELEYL
Target sequence (Q15475 whole entry, looked up): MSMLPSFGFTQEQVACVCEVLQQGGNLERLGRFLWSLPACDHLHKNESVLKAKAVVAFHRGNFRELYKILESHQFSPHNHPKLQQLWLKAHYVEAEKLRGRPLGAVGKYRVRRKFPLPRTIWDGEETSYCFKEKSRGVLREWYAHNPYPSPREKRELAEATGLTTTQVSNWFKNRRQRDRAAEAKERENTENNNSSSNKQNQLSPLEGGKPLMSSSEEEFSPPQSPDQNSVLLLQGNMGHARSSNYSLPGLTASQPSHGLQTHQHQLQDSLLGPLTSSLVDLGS
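GST-Six1 + His-Eya2 (5X stock: 250/500 nM); Tris pH 8.0, 300 mM NaCl, 0.05% BSA, 0.02% Tween 20; GSH donor/Ni acceptor beads; 1 h 37 °C dark; AlphaScreen readout.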
Active calls of the source: *; ! = repeats disagree. The list is not random: actives were taken first. Their share in the collection is about 2.8%. Unless noted, the call rests on the fitted dose curve; in most records, active means well fitted curve in the direction sought with a large enough effect; inconclusive means small, poorly fitted or top-dose-only effect, or another doubt; inactive means no such curve, though single readings can be large; an effect the other way counts as inactive or inconclusive.

How did NC1=C(Cl)C(=O)c2ccc(S(N)(=O)=O)cc2C1=O do in these assays?
TGFb inhibitor: inconclusive; ATXN viability: 3.55µM*; ATXN2 expr inh: 3.55µM*; CtBP-E1A blk: -0.6; HepG2 tox: 0.562µM*; Six1-Eya2 blk: -17.7

What do the screens show for `CCN1c2ccccc2-c2nc(SCC(=O)Nc3ccc(C)c(Cl)c3)ncc2S1(=O)=O`?
TGFb inhibitor: inconclusive; ATXN viability: inconclusive; ATXN2 expr inh: -18.4%; HepG2 tox: -2.4%

What do the screens show for `COc1ccc(C(=O)c2cn(Cc3ccccc3F)c3ccc(F)cc3c2=O)cc1`?
TGFb inhibitor: inconclusive; ATXN viability: inactive; ATXN2 expr inh: -21.5%; HepG2 tox: -14.2%

What do the screens show for `CCN1C(Nc2ccccc2)=NC[C@@H]1Cc1ccccc1`?
TGFb inhibitor: inconclusive; ATXN viability: inactive; ATXN2 expr inh: -0.4%; CtBP-E1A blk: 8.3; HepG2 tox: 1.5%; Six1-Eya2 blk: 0.0

What do the screens show for `Cc1cc(C)c(NS(=O)(=O)c2ccc(-c3cnc(C4CC4)o3)cc2)c(C)c1`?
TGFb inhibitor: 1.41µM*; ATXN viability: inconclusive; ATXN2 expr inh: -31.0%; HepG2 tox: -67.3%

How did Cc1cc(O)c(C(C)C)cc1C1(c2cc(C(C)C)c(O)cc2C)OC(=O)c2ccccc21 do in these assays?
TGFb inhibitor: 12.6µM*; ATXN2 expr inh: inconclusive; CtBP-E1A blk: -1.4; HepG2 tox: 14.1µM*; Six1-Eya2 blk: -15.0

What do the screens show for `C/C(=N\NC(=O)C1CCCC1)c1ccc(NC(=O)C(F)(F)F)cc1`?
TGFb inhibitor: 11.2µM*; ATXN viability: inactive; ATXN2 expr inh: 9.1%; CtBP-E1A blk: 3.4; HepG2 tox: -93.5%; Six1-Eya2 blk: 0.6

How did COc1ccc(CN(C)C(=O)/C=C/c2ccc(S(=O)(=O)N3CCCCCC3)cc2)cc1 do in these assays?
TGFb inhibitor: inconclusive; ATXN viability: inactive; ATXN2 expr inh: -6.4%; CtBP-E1A blk: -3.5; HepG2 tox: -10.3%; Six1-Eya2 blk: -1.1

Results for Cc1cc(NC(=O)c2ccccc2)sc1C ?
TGFb inhibitor: 0.6%; ATXN viability: inactive; ATXN2 expr inh: 101.3%; CtBP-E1A blk: 5.2; HepG2 tox: 8.91µM*; Six1-Eya2 blk: -1.1

How did OCCCNCc1cc2cc3c(cc2nc1N1CCN(c2cccc(Cl)c2)CC1)OCO3 do in these assays?
ATXN viability: inactive

Results for O=C(NCc1cccc(Cl)c1)c1cc2ccc3cccnc3c2[nH]1 ?
TGFb inhibitor: -7.3%; HepG2 tox: -15.8%

Results for CCC(C)(C)n1nnnc1C(c1cccs1)N1CCc2ccccc21 (stereo not drawn) ?
TGFb inhibitor: 12.6µM*; ATXN viability: inactive; ATXN2 expr inh: inconclusive; CtBP-E1A blk: 4.3; HepG2 tox: -30.6%; Six1-Eya2 blk: -19.7

How did CCn1c(-c2ccccc2F)nc2cc(NC(C)=O)cc(C(=O)NCc3ncc(C)[nH]3)c21 do in these assays?
ATXN viability: inactive

What do the screens show for `COC(=O)c1c(N)n(-c2ccc(OC)c(Cl)c2)c2nc3ccccc3nc12`?
TGFb inhibitor: 2.0%; ATXN viability: inactive; ATXN2 expr inh: 15.0%; HepG2 tox: -19.8%

Results for COc1cccc(CNC(=O)c2c(OC)cc(=O)n3c2CCN(C(=O)c2ccc(C)nc2)CC3)c1 ?
ATXN viability: inactive

How did CC(C)N1CCN(C(=O)c2cnn(-c3nccc(-c4ccc5c(c4)OCO5)n3)c2-c2ccco2)CC1 do in these assays?
ATXN viability: inactive

Results for COc1ccccc1-c1cnc(C(O)c2cc(Cl)cc(Cl)c2)[nH]1 (stereo not drawn) ?
TGFb inhibitor: 11.2µM*; ATXN viability: inactive; ATXN2 expr inh: -7.4%; CtBP-E1A blk: -2.6; HepG2 tox: -20.8%; Six1-Eya2 blk: -12.1

What do the screens show for `C#CCN(C[C@@H]1[C@@H](OC(=O)NCC2CCCCC2)[C@@H](OC(=O)NCC2CCCCC2)Cn2c(=O)ccc(=O)n21)S(=O)(=O)c1ccc(C)cc1`?
TGFb inhibitor: 7.08µM*; ATXN viability: 3.55µM*; ATXN2 expr inh: 3.55µM*; CtBP-E1A blk: -2.7; HepG2 tox: -87.1%; Six1-Eya2 blk: 17.8

What do the screens show for `O=C(Nc1ccccc1Cl)c1ccc([N+](=O)[O-])o1`?
TGFb inhibitor: inconclusive; ATXN viability: inactive; ATXN2 expr inh: -13.1%; CtBP-E1A blk: -4.8; HepG2 tox: -81.4%; Six1-Eya2 blk: -6.3

Results for Cc1cc(-c2ccnc(-n3ncc(C(=O)NCCc4cccnc4)c3C)n2)c(C)s1 ?
ATXN viability: inactive

What do the screens show for `O=C(C#Cc1ccccc1)c1ccccc1`?
TGFb inhibitor: 10µM*; ATXN viability: inconclusive; CtBP-E1A blk: -10.2; HepG2 tox: 12.6µM*; Six1-Eya2 blk: 4.1

Results for O=P(O)(O)OCC(O)CO (stereo not drawn) ?
ATXN viability: inactive; ATXN2 expr inh: 1.0%

How did Cc1ccccc1NC(=O)C(=Cc1ccc(C(=O)O)cc1)C(=O)Nc1ccccc1C do in these assays?
TGFb inhibitor: inconclusive; ATXN viability: inconclusive; ATXN2 expr inh: 10.6µM*; CtBP-E1A blk: -13.2; HepG2 tox: -35.9%; Six1-Eya2 blk: inconclusive

How did Cc1[nH]c2ccccc2c1C1(O)C(=O)N(Cc2ccccc2)c2ccc(Br)cc21 (stereo not drawn) do in these assays?
TGFb inhibitor: inconclusive; ATXN viability: inactive; ATXN2 expr inh: inconclusive; HepG2 tox: -115.9%

Results for CCn1c(-c2ccccc2F)nc2cc(NC(C)=O)cc(C(=O)NCC3CCOCC3)c21 ?
ATXN viability: inactive

Results for O=C(CCl)c1ccc2[nH]c(=O)oc2c1 ?
TGFb inhibitor: inconclusive; ATXN viability: inactive; CtBP-E1A blk: -14.7; HepG2 tox: 10µM*; Six1-Eya2 blk: 1.2

Results for Cc1nn(C)cc1CNc1nc(C)c(-c2ccn(CC3COc4ccccc4O3)n2)s1 (stereo not drawn) ?
ATXN viability: inactive

How did CCOc1ccc(NC(=O)Cn2sc3nc(C)cc(C)c3c2=O)cc1 do in these assays?
TGFb inhibitor: 11.2µM*; ATXN viability: inactive; ATXN2 expr inh: -14.4%; CtBP-E1A blk: -12.9; HepG2 tox: -53.6%; Six1-Eya2 blk: -27.8
